# Experimental data: PubChem BioAssay (NCATS)
# Inconclusive results are not listed. Where a call stands in place of a potency, no number is given. Calls of active or inactive are those of the source. Calls follow the shape of the dose curve; as a rule, active = well fitted inhibition curve with a large enough effect; inconclusive = small, poorly fitted or top-dose-only effect; inactive = flat fitted curve, though single readings scatter.
# Molecular target: Phospholipid hydroperoxide glutathione peroxidase GPX4 (Homo sapiens) (UniProt P36969)
# Sequence (P36969 whole entry, looked up): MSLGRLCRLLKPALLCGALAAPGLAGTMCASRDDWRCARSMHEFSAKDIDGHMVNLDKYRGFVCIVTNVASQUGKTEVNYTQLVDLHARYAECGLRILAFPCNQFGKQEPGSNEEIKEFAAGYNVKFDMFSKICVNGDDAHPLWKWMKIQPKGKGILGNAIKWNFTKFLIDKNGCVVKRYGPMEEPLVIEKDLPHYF
# Experiment: Primary qHTS Assay for Inhibitors of Recombinant Selenoprotein Glutathione Peroxidase 4 (GPX4) (AID 1845192); also: nearly all actives have a fitted effect of over 65% in size
# Settings: recombinant GPX4, GR-coupled NADPH fluorescence, 15 min; series mostly up to 50 µM
# In short: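 qHTS, GR-coupled: GPX4 200 nM + cpd 30 min RT → GSH 1 mM, NADPH 0.5 mM, GR 100 nM → CHP 0.5 mM start; fluor 340/450 at t0 and t15 min; no-enzyme wells as control.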
# Potency is read from the fitted curve at half-maximal effect.
row,SMILES,Potency
1,COc1ccc(-c2ccc3c(N4CCOCC4C)nc(N4CCOCC4C)nc3n2)cc1CO (stereo not given),10.1 µM (active)
2,O=C(NCCN1CCOCC1)c1cc2c(Oc3ccc(NC(=O)C4(C(=O)Nc5ccc(F)cc5)CC4)cc3)ccnc2[nH]1,inactive
3,C=C[C@@]1(C)C=C2C(=O)C(O)=C3[C@](C)(C(=O)O)CC[C@@H]4C[C@]34[C@]2(O)C(=O)C1,inactive
4,CCc1cccc(CC)c1-n1c(C=C(C)C)c(C(=O)N2CCNCC2)cc(-c2nc(-c3ccc(C(F)(F)F)cc3)cs2)c1=O,inactive
5,CCc1cc2c(cc1CC)CC(NCC(O)c1ccc(O)c3[nH]c(=O)ccc13)C2 (stereo not given),inactive
6,COCC(=O)NC/C=C/c1ccc2ncnc(Nc3ccc(Oc4ccc(C)nc4)c(C)c3)c2c1,inactive
7,O=C(c1c(F)ccc(NS(=O)(=O)N2CC[C@@H](F)C2)c1F)c1c[nH]c2ncc(-c3cnc(C4CC4)nc3)cc12,inactive
8,CN1CCN(c2ccc(-c3cccc(CN4CCOCC4)c3)cc2NC(=O)c2c[nH]c(=O)cc2C(F)(F)F)CC1,inactive
9,CCNC(=O)C#Cc1ccc2c(C(=Nc3ccc(CN(C)C)cc3)c3ccccc3)c(O)[nH]c2c1,inactive
10,CC(CCC1(O)OC2CC3C4CC=C5C[C@@H](O[C@@H]6O[C@H](CO)[C@@H](O[C@@H]7O[C@@H](C)[C@H](O)[C@@H](O)[C@H]7O)[C@H](O)[C@H]6O[C@@H]6O[C@@H](C)[C@H](O)[C@@H](O)[C@H]6O)CC[C@]5(C)C4CC[C@]3(C)[C@@]2(O)[C@@H]1C)CO[C@@H]1O[C@H](CO)[C@@H](O)[C@H](O)[C@H]1O (stereo not given in full),inactive
